The nature of assay [1]: NCI Yeast Anticancer Drug Screen. Data for the rad50 strain (AID 155).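 Note: 0% = growth of vehicle-only cultures of the same strain.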 The settings on record: S. cerevisiae rad50 strain growth inhibition, active compounds read high. The essentials:
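Inhibition values express reduced yeast growth in compound-treated cultures relative to vehicle-treated controls.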

Assay [2] in a line: NCI Yeast Anticancer Drug Screen. Data for the mec2-1 strain (AID 157). The settings on record: S. cerevisiae mec2-1 strain, active compounds read high. The method, boiled down: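 Vehicle-treated cultures served as reference for growth inhibition of compound-exposed mec2-1 yeast.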
Assay [3] is described as follows: NCI Yeast Anticancer Drug Screen. Data for the sgs1 mgt1 strain (AID 161).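 Note: 0% = growth of cultures given vehicle only.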 The settings on record: S. cerevisiae sgs1 mgt1 strain, active compounds read high. The essentials: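 Test agents were incubated with a DNA-repair-mutant yeast strain. Growth was then read and compared against vehicle-treated controls.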
A short description of assay [4]: NCI Yeast Anticancer Drug Screen. Data for the cln2 rad14 strain (AID 165).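 Note: 0% = growth equal to vehicle treated cultures.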 The following applies: S. cerevisiae cln2 rad14 strain, active compounds read high. The method, boiled down: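 Each compound was tested on cln2 rad14 yeast. Inhibition of growth was calculated against vehicle-exposed controls.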
The nature of assay [5]: NCI Yeast Anticancer Drug Screen. Data for the bub3 strain (AID 167). The settings on record: S. cerevisiae bub3 mutant strain, active compounds read high. The essentials: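 Steps: expose the mutant yeast strain to compound; grow alongside vehicle-treated cultures; measure growth; express inhibition against the vehicle cultures.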
Assay [6] in a line: NCI Yeast Anticancer Drug Screen. Data for the mlh1 rad18 strain (AID 175). The settings on record: S. cerevisiae mlh1 rad18 strain growth inhibition, active compounds read high. The method, boiled down: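 Vehicle-treated cultures served as the reference for growth inhibition in a yeast strain carrying DNA damage repair alterations exposed to each compound.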
Where [7] appears, read: at 5.0 µM (retest, dose inferred, filed as 0.5).
Setting [8] is: at 50.0 µM (retest, dose inferred, filed as 5.0).

This is part of a sample that, as a whole, favours compounds with a hit. Of some 79,000 tested, about 15% had one in any assay. Unmarked numbers belong to inactive results. Active and inactive are the calls of the source. Cut-off read from the data, not from the text of the source: active = growth inhibition above about 70%; inactive = the rest.

Turning to `[Cl][Pt+2][Cl].[NH-]C1CCCC2CCC[N-]C12` (configuration not stated), the growth inhibition in assay [1] (setting [7]) was 34%; in assay [1] (setting [8]), 97% (active); in assay [1] (at 50.0 µM), 20.6%; in assay [2] (setting [7]), 24%; in assay [2] (setting [8]) it was 77% (active); in assay [2] (at 50.0 µM), 60.4%. In addition, the growth inhibition in assay [3] (setting [7]) was 55%; in assay [3] (setting [8]) it was 98% (active); in assay [3] (at 50.0 µM) it was 57.8%; in assay [4] (setting [7]), 50%; in assay [4] (setting [8]) it was 86% (active); in assay [4] (at 50.0 µM), 34%. Moreover, the growth inhibition in assay [5] (setting [7]) was 52%; in assay [5] (setting [8]), 84% (active); in assay [5] (at 50.0 µM), 38.5%; in assay [6] (setting [7]) it was 18%; in assay [6] (setting [8]), 97% (active); in assay [6] (at 50.0 µM), 76.1% (active).
Consider `CC(=O)C(CN(C)C)C(c1ccccc1)c1c(O)c2ccccc2oc1=O` (configuration not stated), for which the growth inhibition in assay [1] (setting [7]) is 22%; in assay [1] (setting [8]), 22%; in assay [1] (at 50.0 µM), 65.7%; in assay [2] (setting [7]), 20%; in assay [2] (setting [8]) it was 20%; in assay [2] (at 50.0 µM) it was 54.4%. For the same molecule, the growth inhibition in assay [3] (setting [7]) is 4%; in assay [3] (setting [8]), 4%; in assay [3] (at 50.0 µM) it was 70.8% (active); in assay [4] (setting [7]), -4%; in assay [4] (setting [8]) it was -4%; in assay [4] (at 50.0 µM), 64%. Further, the growth inhibition in assay [5] (setting [7]) is 13%; in assay [5] (setting [8]) it was 13%; in assay [5] (at 50.0 µM), 59.6%; in assay [6] (setting [7]) it was 17%; in assay [6] (setting [8]), 17%; in assay [6] (at 50.0 µM), 64.2%.
As for `C[Si]1(C)CCCCC2(C1)C(=O)NC(=O)NC2=O`, the growth inhibition in assay [1] (setting [7]) was 0%; in assay [1] (setting [8]), 17%; in assay [1] (at 50.0 µM), 16.4%; in assay [2] (setting [7]), 4%; in assay [2] (setting [8]), 20%; in assay [2] (at 50.0 µM) it was 2.6%. The growth inhibition in assay [3] (setting [7]) is -1%; in assay [3] (setting [8]), 58%; in assay [3] (at 50.0 µM), 51%; in assay [4] (setting [7]), -3%; in assay [4] (setting [8]), 5%; in assay [4] (at 50.0 µM) it was 16.5%. In addition, the growth inhibition was -5% in assay [5] (setting [7]); 13% in assay [5] (setting [8]); 10.8% in assay [5] (at 50.0 µM); -17% in assay [6] (setting [7]); 3% in assay [6] (setting [8]); 8.5% in assay [6] (at 50.0 µM).
As for `CC(C)(C)[CH2][Hg][Cl]`, the growth inhibition in assay [1] (setting [7]) was 100% (active); in assay [1] (setting [8]) it was 100% (active); in assay [1] (at 50.0 µM), 99.7% (active); in assay [2] (setting [7]), 100% (active); in assay [2] (setting [8]) it was 100% (active); in assay [2] (at 50.0 µM), 99.5% (active). Besides, the growth inhibition in assay [3] (setting [7]) was 100% (active); in assay [3] (setting [8]), 99% (active); in assay [3] (at 50.0 µM), 99.5% (active); in assay [4] (setting [7]), 100% (active); in assay [4] (setting [8]) it was 99% (active); in assay [4] (at 50.0 µM), 98.7% (active). In addition, the growth inhibition was 100% (active) in assay [5] (setting [7]); 100% (active) in assay [5] (setting [8]); 99.5% (active) in assay [5] (at 50.0 µM); 99% (active) in assay [6] (setting [7]); 99% (active) in assay [6] (setting [8]); 99.5% (active) in assay [6] (at 50.0 µM).
Regarding `O=CNc1ccccc1.[Hg]`, the growth inhibition in assay [1] (setting [7]) is 98% (active); in assay [1] (setting [8]) it was 98% (active); in assay [1] (at 50.0 µM), 99.7% (active); in assay [2] (setting [7]) it was 99% (active); in assay [2] (setting [8]), 99% (active); in assay [2] (at 50.0 µM) it was 99.6% (active). Also, the growth inhibition is 99% (active) in assay [3] (setting [7]); 98% (active) in assay [3] (setting [8]); 99.4% (active) in assay [3] (at 50.0 µM); 99% (active) in assay [4] (setting [7]); 98% (active) in assay [4] (setting [8]); 99.3% (active) in assay [4] (at 50.0 µM). The growth inhibition in assay [5] (setting [7]) was 99% (active); in assay [5] (setting [8]), 98% (active); in assay [5] (at 50.0 µM), 99.5% (active); in assay [6] (setting [7]), 98% (active); in assay [6] (setting [8]) it was 98% (active); in assay [6] (at 50.0 µM), 99.4% (active).
For the molecule `CC(=O)[O][Hg][c]1ccccc1N`, the growth inhibition in assay [1] (setting [7]) was 36%; in assay [1] (setting [8]), 60%; in assay [1] (at 50.0 µM), 91.6% (active); in assay [2] (setting [7]), 36%; in assay [2] (setting [8]), 64%; in assay [2] (at 50.0 µM), 93.8% (active). The growth inhibition is 99% (active) in assay [3] (setting [7]); 99% (active) in assay [3] (setting [8]); 93.7% (active) in assay [3] (at 50.0 µM); 46% in assay [4] (setting [7]); 99% (active) in assay [4] (setting [8]); 92% (active) in assay [4] (at 50.0 µM). Besides, the growth inhibition is 99% (active) in assay [5] (setting [7]); 98% (active) in assay [5] (setting [8]); 92.1% (active) in assay [5] (at 50.0 µM); 22% in assay [6] (setting [7]); 35% in assay [6] (setting [8]); 91.7% (active) in assay [6] (at 50.0 µM).
As for `C=CCC[CH2][Sn]([c]1ccccc1)([c]1ccccc1)[c]1ccccc1`, the growth inhibition in assay [1] (setting [7]) was 98% (active); in assay [1] (setting [8]) it was 93% (active); in assay [1] (at 50.0 µM) it was 99.5% (active); in assay [2] (setting [7]), 99% (active); in assay [2] (setting [8]) it was 98% (active); in assay [2] (at 50.0 µM) it was 99.5% (active). Further, the growth inhibition in assay [3] (setting [7]) was 99% (active); in assay [3] (setting [8]) it was 98% (active); in assay [3] (at 50.0 µM) it was 99.4% (active); in assay [4] (setting [7]), 98% (active); in assay [4] (setting [8]) it was 96% (active); in assay [4] (at 50.0 µM) it was 98.2% (active). Also, the growth inhibition in assay [5] (setting [7]) was 97% (active); in assay [5] (setting [8]), 97% (active); in assay [5] (at 50.0 µM), 99% (active); in assay [6] (setting [7]), 99% (active); in assay [6] (setting [8]), 97% (active); in assay [6] (at 50.0 µM) it was 99.4% (active).
Consider `COC1=C(C)C(=O)c2c(c(COC(N)=O)c3n2CC2C3N2C)C1=O` (configuration not stated), for which the growth inhibition is 37% in assay [1] (setting [7]); 65% in assay [1] (setting [8]); 93% (active) in assay [1] (at 50.0 µM); 2% in assay [2] (setting [7]); 52% in assay [2] (setting [8]); 95.3% (active) in assay [2] (at 50.0 µM). For the same molecule, the growth inhibition in assay [3] (setting [7]) is 30%; in assay [3] (setting [8]), 74% (active); in assay [3] (at 50.0 µM), 73.8% (active); in assay [4] (setting [7]), -8%; in assay [4] (setting [8]), 72% (active); in assay [4] (at 50.0 µM) it was 87.1% (active). Further, the growth inhibition is 8% in assay [5] (setting [7]); 27% in assay [5] (setting [8]); 78.1% (active) in assay [5] (at 50.0 µM); 13% in assay [6] (setting [7]); 93% (active) in assay [6] (setting [8]); 96% (active) in assay [6] (at 50.0 µM).
Take `COc1cc(C(=O)CCN(CCCl)CCCl)cc(OC)c1OC`: the growth inhibition in assay [1] (setting [7]) is -1%; in assay [1] (setting [8]), 68%; in assay [1] (at 50.0 µM), 95.5% (active); in assay [2] (setting [7]) it was 0%; in assay [2] (setting [8]) it was 67%; in assay [2] (at 50.0 µM), 97.3% (active). Moreover, the growth inhibition in assay [3] (setting [7]) was 13%; in assay [3] (setting [8]) it was 82% (active); in assay [3] (at 50.0 µM), 97.2% (active); in assay [4] (setting [7]) it was 0%; in assay [4] (setting [8]) it was 55%; in assay [4] (at 50.0 µM) it was 99.5% (active). Further, the growth inhibition in assay [5] (setting [7]) is -3%; in assay [5] (setting [8]), 82% (active); in assay [5] (at 50.0 µM), 93.2% (active); in assay [6] (setting [7]) it was 13%; in assay [6] (setting [8]) it was 83% (active); in assay [6] (at 50.0 µM) it was 97.1% (active).

(Values after PubChem BioAssay (NCI).)
